Experiment [1] in a line: qHTS profiling for inhibitors of Plasmodium falciparum proliferation (AID 504749). Also: potency is read from the fitted curve at half-maximal effect.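 As to activity, negative = inhibition: 0% = DMSO vehicle and full inhibition = artemisinin control.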 As to all read-outs here: nearly all actives have a fitted effect of over 60% in size. The note with it: P. falciparum in erythrocytes, SYBR Green DNA, 72 h; for activity, negative = inhibition: at 28.7 µM (top of the series). An outline of the steps:
(§1)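 Fluorescence of SYBR Green-bound parasite DNA, read at 485/535 nm, served as the growth measure. Infected erythrocytes were cultured with compound 72 h; artemisinin (0.29 uM) and DMSO wells defined the normalization range.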
For orientation: qHTS replaces the single test concentration by a dilution series.

The next experiment has as its system 3D7. Described as above. The note with it: P. falciparum in erythrocytes, SYBR Green DNA, 72 h; series mostly up to 28.7 µM. An outline of the steps:
as §1

A short description of experiment [2]: Primary fluorescence-based thiol-reactive (MSTI) qHTS assay for identification of artifact compounds. (AID 1845221).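 Also: thiol-reactive compounds lower the probe fluorescence signal; nearly all actives have a fitted effect of over 65% in size.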 The note with it: MSTI thiol-reactivity probe, 1 h; series mostly up to 53.8 µM. A digest of the protocol: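 One-hour, room-temperature, dark incubation of compound with 4 uM MSTI in PBS (pH 7.4, 2% DMSO) precedes a fluorescence read at 525 nm excitation, 598 nm emission; Hill-equation fitting yields concentration-response values.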

Experiment [3] has as its system Nanoluciferase (engineered Oplophorus gracilirostris luciferase). As to the kind of experiment: Primary Nanoluciferase (NLuc) qHTS assay for identification of artifact compounds. (AID 1845222).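 Also: NLuc secreted into diluted conditioned medium of S16 cells; 0% = DMSO and -100% = no enzyme.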 The note with it: NLuc-conditioned medium, Nano-Glo luminescence, 5 min; series mostly up to 54.1 µM. A digest of the protocol:
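Using secreted nanoluciferase in S16 culture medium (0.22 um filtered, 1:55 dilution), compounds were preincubated 15 min at RT. Signal was generated with Nano-Glo reagent (1:100) over 5 min.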

Experiment [4] can be described thus: Primary redox qHTS assay for identification of artifact compounds. (AID 1845223).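 Also: 0% = DMSO and 100% = reference compound.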 The note with it: Amplex Red/HRP redox cycling with DTT, fluorescence; series mostly up to 53.8 µM. An outline of the steps:
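Redox-cycling detection via DTT (250 uM final) oxidation coupled to Amplex Red (25 uM)/HRP (250 mU/mL) in HBSS. 15 min preincubation plus 30 min after DTT, room temperature. Ex/Em 525/598 nm; 4-parameter Hill fit against DMSO and 10 uM DA3003.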

In another experiment the test system is 7G8. As to the kind of experiment: qHTS profiling for inhibitors of Plasmodium falciparum proliferation (AID 504749). Also: nearly all actives have a fitted effect of over 60% in size. Also: potency is read from the fitted curve at half-maximal effect.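 As to activity, negative = inhibition: 0% = DMSO vehicle and full inhibition = artemisinin control.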 The note with it: P. falciparum in erythrocytes, SYBR Green DNA, 72 h; series mostly up to 28.7 µM. An outline of the steps: as §1
A further experiment has as its system AA1029. The description is as above. The note with it: P. falciparum in erythrocytes, SYBR Green DNA, 72 h; series mostly up to 28.7 µM. An outline of the steps:
as §1

Experiment [5] is described as follows: qHTS drug screen for cell cycle checkpoint inhibitors in PARPi-resistant BRCA-mutant ovarian cancer cell lines. (AID 1963452; calls by dose curve; also: potency is read from the fitted curve at half-maximal effect). The note with it: PEO1/OlaR viability, CellTiter-Glo luminescence, 96 h; for Z-AUC: stronger effect = lower value. An outline of the steps:
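PEO1, PEO4 and PEO1/OlaR ovarian cancer cells, 600 per well, exposed 96 h at 37C to a dilution series. Viability read by CellTiter-Glo luminescence, normalized to DMSO and empty wells; activity summarized as Z-AUC.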

Another experiment has as its system AS120. As to the kind of experiment: qHTS profiling for inhibitors of Plasmodium falciparum proliferation (AID 504749). Also: nearly all actives have a fitted effect of over 60% in size. Also: potency is read from the fitted curve at half-maximal effect.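 As to activity, negative = inhibition: 0% = DMSO vehicle and full inhibition = artemisinin control.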 The following applies: P. falciparum in erythrocytes, SYBR Green DNA, 72 h; series mostly up to 28.7 µM. A digest of the protocol:
as §1

The mark [6] stands for this setting: measured here: PEO1 parental Z-AUC.

Inconclusive results are not listed. Calls of active or inactive are those of the source. Unless noted, calls follow the shape of the dose curve; as a rule, active = well fitted curve in the direction sought with a large enough effect; inconclusive = small, poorly fitted or top-dose-only effect, or another doubt; inactive = no such curve, though single readings can be large; an effect the other way counts as inactive or inconclusive.

Turning to `CN(C)CCN1C(=O)c2ccccc2N(C)c2ccccc21`, the activity, negative = inhibition in experiment [1] (parasite line A) was -2.77% (inactive); in experiment [1] (parasite line B) it was 8.88% (inactive). In addition, in the experiment on 3D7, the Potency entry is “inactive”.

As to `CC[C@]12CCCN3CCc4c(n(c5ccccc45)C(=O)C1)[C@@H]32`, the result in experiment [2], in experiment [3] and in [4] was inactive.

`CN1CCN(c2cc3c(cc2F)c(=O)c(C(=O)O)cn3-c2ccc(F)cc2)CC1`: the activity, negative = inhibition in [1] (parasite line A) is -21.3% (inactive); in experiment [1] (parasite line B), -17.5% (inactive). Besides, the Potency result with 3D7, in the experiment with 7G8 and with AA1029 was “inactive” in each case.

As for `C[C@@H](O)[C@H]1C(=O)N2C(C(=O)O)=C(S[C@@H]3CN[C@H](CNS(N)(=O)=O)C3)[C@H](C)[C@H]12`, the Z-AUC is -0.121 (inactive) in [5], 0.644 in experiment [5] (setting [6]) and 0.433 in experiment [5] (measured here: PEO4 Z-AUC). In addition, the results for the activity, negative = inhibition in experiment [1] (parasite line A) and in [1] (parasite line B) were 0.841% (inactive) and 3.74% (inactive), respectively. The Potency entry in the experiment on 3D7, with 7G8, with AA1029 and in the experiment on AS120 was “inactive” each time.

With `CCCCCN=C(N)N/N=C/c1c[nH]c2ccc(OC)cc12`, the figures for the Z-AUC in [5], in experiment [5] (setting [6]) and in experiment [5] (measured here: PEO4 Z-AUC) were -0.801 (inactive), -1.05 and -1.17, respectively. Also, the Potency in experiment [1] (parasite line A) was 8.91 µM (active); in experiment [1] (parasite line B), 12.6 µM (active); in the experiment with 3D7, 8.91 µM (active); in the experiment with 7G8, 1 µM (active); in the experiment with AS120 it was 10 µM (active).

`Cc1ccc(O)c([C@H](CCN(C(C)C)C(C)C)c2ccccc2)c1`: the Z-AUC in experiment [5] is -0.294 (inactive); in [5] (setting [6]) it was -0.8; in [5] (measured here: PEO4 Z-AUC), -0.815. The Potency in experiment [1] (parasite line A) is 7.08 µM (active); in experiment [1] (parasite line B) it was 3.98 µM (active); with 3D7 it was 6.31 µM (active); with 7G8, 1 µM (active); with AA1029 it was 3.16 µM (active); with AS120 it was 2.51 µM (active).

`Cc1nc(-c2ccc(Cl)cc2)oc1COC(C)(C)C(=O)O`: the activity, negative = inhibition in [1] (parasite line A) was 9.36% (inactive); in [1] (parasite line B) it was 9.87% (inactive). Moreover, the Potency entry with 3D7, in the experiment with 7G8, with AA1029 and in the experiment on AS120 was “inactive” throughout.

Consider `Nc1nc(Cl)nc2c1ncn2[C@@H]1O[C@H](CO)[C@@H](O)[C@@H]1F`, for which the Potency in experiment [5] is 0.0977 µM (active). In addition, the Z-AUC is -1.93 in [5] (setting [6]) and -1.97 in experiment [5] (measured here: PEO4 Z-AUC).

For `NCc1ccccc1Sc1ccccc1CO`, the activity, negative = inhibition in [1] (parasite line A) was 10.7% (inactive); in [1] (parasite line B), -5.68% (inactive). Moreover, in the experiment with 3D7, the Potency entry is “inactive”. Also, the Potency in the experiment on 7G8 was 11.2 µM (active).

On to `Cc1ccc(-c2ncc(Cl)cc2-c2ccc(S(C)(=O)=O)cc2)cn1`, for which the Z-AUC in experiment [5] is 0.855 (inactive); in experiment [5] (setting [6]), 0.717; in experiment [5] (measured here: PEO4 Z-AUC), 0.912. For the same compound, the Potency result in the experiment with 3D7 was “inactive”. For the same compound, in the experiment on 7G8, the Potency is 8.91 µM (active).

With `O=C(CCCN1CC=C(n2c(=O)[nH]c3ccccc32)CC1)c1ccc(F)cc1`, the compound was called inactive in [2], in experiment [3] and in experiment [4].

For the compound `CC(=O)O[C@]1(C(C)=O)CC[C@H]2[C@@H]3C=C(C)C4=CC(=O)CC[C@]4(C)[C@H]3CC[C@@]21C`, the Z-AUC in experiment [5] is 0.958 (inactive); in experiment [5] (setting [6]), 0.601; in [5] (measured here: PEO4 Z-AUC) it was 0.47.
